The values that follow come from PubChem BioAssay (NCI).

The panel holds about 83,000 compounds, 20% with a hit somewhere; the sample as a whole holds those more often.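 How to read the values: 0–100, growth inhibition (40 = 60% inhibited); 0, no net growth; -100 to 0, cell death (-40 = 40% of starting cells died; -100 = all dead).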 A number with no mark means an inactive call. Active and inactive are the calls of the source. Rule for the calls: active = growth percent below 10; inactive = the rest.

Test systems include SR leukemia; RPMI-8226 leukemia; OVCAR-8 ovarian; OVCAR-5 ovarian; OVCAR-4 ovarian; SK-OV-3 ovarian; IGROV1 ovarian; HS 578T breast; NCI/ADR-RES ovarian; T-47D breast; BT-549 breast; MDA-MB-435 melanoma; SW-620 colon; MCF7 breast; HCT-116 colon; HCC-2998 colon; KM12 colon; OVCAR-3 ovarian.
Common to all, as to test: NCI-60 one-dose screen, 48 h (100 = growth as untreated, 0 = no growth, -100 = all killed)
Common to all, as to settings: 10 µM unless noted

Take `N#Cc1cnc2ccc(-c3cnc4[nH]ncc4c3)cc2c1N1CCc2cc(F)c(Cl)cc21`: the growth in the assay with SR leukemia was 8.41% (active); with RPMI-8226 leukemia it was -1.79% (active); with OVCAR-8 ovarian it was 19.2%; with OVCAR-5 ovarian, 19.5%; in the assay with OVCAR-4 ovarian, 15.3%; in the assay with SK-OV-3 ovarian, 4.24% (active). Also, the growth with IGROV1 ovarian was -31% (active); in the assay on HS 578T breast, -42% (active); in the assay with NCI/ADR-RES ovarian, 8.51% (active); in the assay with T-47D breast, -2.57% (active); in the assay with BT-549 breast, 20.1%; with MDA-MB-435 melanoma, -10.2% (active). Further, the growth in the assay on SW-620 colon is 17.9%; in the assay with MCF7 breast, -2.16% (active); in the assay with HCT-116 colon, 8.48% (active); in the assay with HCC-2998 colon it was -11.8% (active); in the assay with KM12 colon it was 14%.
Turning to `CCN(CC)c1ccc2c(c1)Oc1nc(N)c(C#N)c(N)c1C2Sc1ccc(F)cc1` (stereo not given), the growth with SR leukemia is -9.13% (active); with RPMI-8226 leukemia, -25.7% (active); in the assay with OVCAR-8 ovarian, -31.1% (active); with OVCAR-5 ovarian it was -92.5% (active); in the assay with OVCAR-4 ovarian, -29.3% (active); in the assay with SK-OV-3 ovarian, -7.03% (active). For the same molecule, the growth was -77.9% (active) in the assay on IGROV1 ovarian; -69.4% (active) in the assay with OVCAR-3 ovarian; -4.5% (active) with HS 578T breast; -35% (active) in the assay with T-47D breast; 56.1% in the assay with BT-549 breast; -17.5% (active) with MDA-MB-435 melanoma. In addition, the growth was -80.2% (active) with SW-620 colon; -85.5% (active) in the assay with MCF7 breast; -81.4% (active) in the assay on HCT-116 colon; -90.9% (active) with HCC-2998 colon; -74.1% (active) in the assay on KM12 colon.
Consider `CCOc1ccc(NC2=C(Cl)C(=O)c3nc(C)ccc3C2=O)cc1`, for which the growth in the assay with SR leukemia was -27.4% (active); with RPMI-8226 leukemia it was -19.3% (active); with OVCAR-8 ovarian, 1.03% (active); with OVCAR-5 ovarian it was 54.8%; with OVCAR-4 ovarian, -97.5% (active); in the assay with SK-OV-3 ovarian it was 79.8%. The growth in the assay on IGROV1 ovarian is -82.4% (active); in the assay with OVCAR-3 ovarian, -97.2% (active); in the assay with HS 578T breast, 49%; in the assay with T-47D breast, -43.8% (active); with BT-549 breast, 46.5%; with MDA-MB-435 melanoma, -83.7% (active). Also, the growth was -55.3% (active) in the assay on SW-620 colon; -67% (active) in the assay on MCF7 breast; -83.6% (active) in the assay with HCT-116 colon; -55.7% (active) with HCC-2998 colon; 57.4% with KM12 colon.
For `CN1CCN(Cc2ccc(NC(=O)c3cncc(C#Cc4cnc5ccc(N6CCN(C)CC6)nn45)c3)cc2C(F)(F)F)CC1`, the growth in the assay with SR leukemia is -52.2% (active); with RPMI-8226 leukemia, -13.9% (active); in the assay with OVCAR-8 ovarian it was -81.8% (active); in the assay with OVCAR-5 ovarian, 61.4%; in the assay on OVCAR-4 ovarian, 10.9%; in the assay with SK-OV-3 ovarian, 92%. For the same molecule, the growth with IGROV1 ovarian is -37.2% (active); in the assay with OVCAR-3 ovarian, -76.9% (active); in the assay with HS 578T breast, -23.1% (active); with T-47D breast it was 110%; in the assay with BT-549 breast, 73%; with MDA-MB-435 melanoma it was -87.5% (active). Besides, the growth in the assay with SW-620 colon is -74.9% (active); in the assay with MCF7 breast, -76.2% (active); in the assay with HCT-116 colon, -20.1% (active); in the assay with HCC-2998 colon, 54.8%; with KM12 colon it was -78.8% (active).
Take `COC(=O)c1[nH]nc2c1C1(C(=O)N(C)c3ccccc31)C(C#N)=C(N)O2` (stereo not given): the growth with SR leukemia was 113%; in the assay on RPMI-8226 leukemia, 104%; in the assay on OVCAR-8 ovarian it was 102%; in the assay on OVCAR-5 ovarian, 103%; in the assay with OVCAR-4 ovarian, 97.7%; in the assay on SK-OV-3 ovarian, 98.3%. The growth in the assay with IGROV1 ovarian was 105%; in the assay with HS 578T breast it was 99.7%; with NCI/ADR-RES ovarian it was 99.7%; in the assay on T-47D breast it was 108%; in the assay with BT-549 breast, 133%; with MDA-MB-435 melanoma, 99.9%. The growth is 93% with SW-620 colon; 89.6% in the assay on MCF7 breast; 101% in the assay with HCT-116 colon; 104% in the assay with HCC-2998 colon; 103% in the assay on KM12 colon.
As for `Oc1[nH]c2ccccc2c1Nn1c(N=N/C=c2/ccc3c(c2)C=NN=3)n[nH]c1=S`, the growth in the assay on SR leukemia is 84.5%; with RPMI-8226 leukemia it was 91%; with OVCAR-8 ovarian it was 105%; in the assay on OVCAR-5 ovarian, 109%; with OVCAR-4 ovarian, 84.6%; in the assay with SK-OV-3 ovarian it was 106%. In addition, the growth is 74.6% in the assay on IGROV1 ovarian; 96.8% in the assay with OVCAR-3 ovarian; 103% in the assay with HS 578T breast; 112% in the assay with NCI/ADR-RES ovarian; 99% in the assay with T-47D breast; 103% in the assay with MDA-MB-435 melanoma. Besides, the growth is 99% in the assay on SW-620 colon; 77.1% in the assay with MCF7 breast; 104% with HCT-116 colon; 118% in the assay with HCC-2998 colon; 93.3% with KM12 colon.
With `C#C[C@]1(O)CC[C@H]2[C@@H]3CC=C4c5sc(-c6ccc(C)cc6)nc5CC[C@]4(C)[C@H]3CC[C@@]21C`, the growth is 0.0897% (active) with SR leukemia; -27.4% (active) in the assay on RPMI-8226 leukemia; 58.4% in the assay with OVCAR-8 ovarian; 93.5% with OVCAR-5 ovarian; 65.3% in the assay with OVCAR-4 ovarian; -7.23% (active) in the assay on SK-OV-3 ovarian. Also, the growth was 49.3% in the assay on IGROV1 ovarian; 62% in the assay with OVCAR-3 ovarian; -26.9% (active) in the assay on HS 578T breast; 50.4% in the assay with T-47D breast; 47.8% in the assay on BT-549 breast; -46.4% (active) in the assay with MDA-MB-435 melanoma. Moreover, the growth in the assay on SW-620 colon was -37.5% (active); in the assay with MCF7 breast, 1.73% (active); with HCT-116 colon it was 29.4%; with HCC-2998 colon it was 62.6%; in the assay on KM12 colon, 12.7%.
As to `COc1ccc(/C(N)=N/C(N)=N/c2nc3ccccc3s2)cc1`, the growth in the assay with SR leukemia is 13.4%; in the assay with RPMI-8226 leukemia, 43.6%; in the assay on OVCAR-8 ovarian, 97.3%; in the assay on OVCAR-5 ovarian, 103%; with OVCAR-4 ovarian, 76.5%; in the assay on SK-OV-3 ovarian, 99.6%. Besides, the growth in the assay with IGROV1 ovarian was 49.8%; in the assay with OVCAR-3 ovarian it was 96%; in the assay with HS 578T breast, 81.3%; with NCI/ADR-RES ovarian, 35%; in the assay on T-47D breast, 80.4%; with MDA-MB-435 melanoma, 20.3%. Also, the growth in the assay on SW-620 colon was 65.4%; in the assay with MCF7 breast it was 71.2%; with HCT-116 colon, 79.6%; with HCC-2998 colon it was 91.9%; in the assay on KM12 colon, -11.5% (active).
Consider `O=C1CCCc2nc(Nc3ccc(S(=O)(=O)Nc4ccc([N+](=O)[O-])cc4)cc3)ncc21`, for which the growth in the assay on SR leukemia was 105%; with RPMI-8226 leukemia, 100%; with OVCAR-8 ovarian, 106%; in the assay with OVCAR-5 ovarian it was 111%; in the assay on OVCAR-4 ovarian, 107%; in the assay with SK-OV-3 ovarian it was 109%. Moreover, the growth was 98% with IGROV1 ovarian; 98.9% in the assay on OVCAR-3 ovarian; 98.4% with HS 578T breast; 105% in the assay with T-47D breast; 117% with BT-549 breast; 104% in the assay with MDA-MB-435 melanoma. Besides, the growth in the assay on SW-620 colon is 102%; in the assay with MCF7 breast, 95.2%; in the assay on HCT-116 colon, 108%; with HCC-2998 colon it was 110%; in the assay on KM12 colon it was 98.3%.
With `CCN(CC)CCn1c2ccc(O)cc2c2sc3cc(OC)ccc3c(=O)c21`, the growth was -13.4% (active) in the assay with SR leukemia; -13.1% (active) in the assay with RPMI-8226 leukemia; 19.3% with OVCAR-8 ovarian; 44.7% in the assay with OVCAR-5 ovarian; 28.2% in the assay with OVCAR-4 ovarian; 74.7% in the assay on SK-OV-3 ovarian. Moreover, the growth in the assay with IGROV1 ovarian is 19.2%; in the assay on OVCAR-3 ovarian, 41.8%; in the assay with HS 578T breast, 63.6%; in the assay with T-47D breast, 59.3%; with BT-549 breast it was 68.1%; in the assay with MDA-MB-435 melanoma, 19.4%. In addition, the growth is -50.8% (active) with SW-620 colon; -55.2% (active) with MCF7 breast; -46% (active) in the assay on HCT-116 colon; 36.6% with HCC-2998 colon; 25% in the assay on KM12 colon.
